These results are taken from PubChem BioAssay.

The target of one assay is Dickkopf-related protein 1 (Homo sapiens) (UniProt O94907). The assay is described as follows: DKK1 binders on small-molecule microarrays, primary screen, biochemical, small-molecule microarray, 635 nm fluorescence scan (AID 1106).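 Also: score merges emission near 667 nm with signal to noise over three replicate slides.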 The note with it: DKK1 binding, higher = more signal.
Sequence of Dickkopf-related protein 1 (Homo sapiens) (O94907 whole entry, looked up): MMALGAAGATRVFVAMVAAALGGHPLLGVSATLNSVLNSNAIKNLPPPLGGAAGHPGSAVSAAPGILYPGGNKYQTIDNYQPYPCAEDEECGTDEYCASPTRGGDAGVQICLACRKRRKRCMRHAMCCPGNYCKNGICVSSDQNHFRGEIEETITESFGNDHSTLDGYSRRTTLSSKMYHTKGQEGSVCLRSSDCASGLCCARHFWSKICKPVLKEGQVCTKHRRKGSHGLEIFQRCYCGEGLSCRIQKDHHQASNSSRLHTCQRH
`COc1ccc(COC(=O)NN=C2C[C@@H](O)[C@@H](O)[C@@H]3[C@@H]4C(=O)N(c5ccc(F)cc5F)C(=O)[C@@H]4CC[C@H]23)cc1` had a composite z-score of -1.13.

`COc1ccc(O[C@H]2C=C[C@@H](c3ccccc3)O[C@@H]2COC(=O)CCC(C)=NOC[C@@H](O)[C@H]2O[C@@H]3OC(C)(C)O[C@@H]3[C@H]2O)cc1`: the composite z-score worked out at 0.551.

With `CO[C@H]1COC(=O)CC=C[C@H](C)[C@@H](OC)COC(=O)[C@H](C)COC(=O)CC=C[C@@H]1C`, the composite z-score came out at 1.78.

The compound `CCOC(=O)C1=NO[C@]2(C=C(Br)C3(OCCCO3)[C@H]3O[C@H]32)C1` came in with a composite z-score of -0.123.

`Cc1cc2c(nc1C)CCCCN2CC(C)ON=C1[C@H]2CCn3c(=O)n(-c4ccccc4)c(=O)n3[C@H]2[C@H](O)[C@@H]2O[C@H]12` (stereo not given in full): the composite z-score came to 0.7.

Take `COc1ccc(O[C@H]2C=C[C@@H](c3ccccc3)O[C@@H]2COC(=O)CCC(C)=NO[C@@H]2O[C@H](COC(C)=O)[C@@H](OC(C)=O)[C@H](OC(C)=O)[C@H]2OC(C)=O)cc1`: the composite z-score amounted to 0.275.

As for `Cc1cc2c(c(=O)o1)[C@@H](O)[C@H]1O[C@H]1C2=O`, the composite z-score came out at 0.585.

Take `CCOC(=O)CCN1C(=O)[C@H]2[C@H]3[C@H](O)[C@H](O)CC(=NNC(=O)OCc4ccccc4)[C@@H]3CC[C@H]2C1=O`: the composite z-score was found to be 0.516.

The compound `O=C1[C@H]2[C@H]3[C@H](O)[C@H](O)CC(=NOC[C@@H](O)COCc4ccco4)[C@@H]3CC[C@H]2C(=O)N1C[C@@H]1CCCO1` showed a composite z-score of 1.51.

`CC(C)CON=C1C[C@@H](O)[C@@H](O)[C@@H]2[C@@H]3C(=O)N(C[C@@H]4CCCO4)C(=O)[C@@H]3CC[C@@H]12` came in with a composite z-score of -0.554.

The compound `CON=Cc1ccc(C(=O)N2[C@H](c3ccc(C)cc3)[C@@H](C)CC[C@H]2C(=O)OC)cc1` came in with a composite z-score of 0.573.

In the case of `C[C@@H](c1ccccc1)N1C(=O)[C@H]2[C@H]3[C@H](O)[C@H](O)CC(=O)[C@H]3CC[C@H]2C1=O`, the composite z-score is 0.491.

`CC(C)CON=C1C[C@@H](O)[C@@H](O)[C@@H]2[C@@H]3C(=O)N(Cc4ccc5c(c4)OCO5)C(=O)[C@@H]3CC[C@H]12` had a composite z-score of 0.178.

In turn, `CCN1C(=O)[C@H]2[C@H]3[C@H](O)[C@H](O)CC(=NOCC(C)C)[C@@H]3CC[C@H]2C1=O` displayed a composite z-score of 0.797.

For `CC(C)=NO[C@H](C)c1cn([C@H](CO)Cc2ccccc2)nn1`, the composite z-score worked out at 0.291.

With `CCCNC(=O)OC[C@H]1O[C@H](c2ccccc2)C=C[C@@H]1Oc1ccc(OC)cc1`, the composite z-score is -0.0332.

Regarding `C[C@@H]1CC[C@H]2C(=O)O[C@@H](Cc3ccccc3)CN2[C@H]1c1ccc(Br)cc1`, the composite z-score was 0.783.

Take `COc1ccc(O[C@H]2C=C[C@@H](c3ccccc3)O[C@@H]2CON=C(C)CCC(=O)OC[C@H]2O[C@H](c3ccccc3)C=C[C@@H]2Oc2ccc(OC)cc2)cc1`: the composite z-score was -0.591.

`O=C1[C@H]2[C@H]3[C@H](O)[C@H](O)CC(=NOCc4ccccc4)[C@@H]3CC[C@H]2C(=O)N1Cc1ccc2c(c1)OCO2` showed a composite z-score of 0.472.

Compound `COC(=O)CC=C[C@@H](C)[C@@H](C=NO[C@@H]1O[C@H](COC(C)=O)[C@@H](OC(C)=O)[C@H](OC(C)=O)[C@H]1OC(C)=O)OC` registered a composite z-score of -2.27.

The compound `COc1cccc([C@H]2Oc3ccc(OC)cc3C(=NOC[C@@H](O)[C@H]3O[C@@H]4OC(C)(C)O[C@@H]4[C@H]3O)[C@@H]2O)c1` returned a composite z-score of 0.548.

`O=C1C[C@@H](O)[C@@H](O)[C@@H]2[C@@H]3C(=O)N(Cc4ccccc4)C(=O)[C@@H]3CC[C@@H]12`: the composite z-score was found to be 0.59.

As to `CO[C@H]1COC(=O)CC=C[C@@H](C)[C@H](OC)COC(=O)CCC[C@@H]1C`, the composite z-score was 1.19.

For the compound `CCN1C(=O)[C@H]2[C@H]3[C@H](O)[C@H](O)CC(=NNC(=O)OCc4ccc(OC)cc4)[C@@H]3CC[C@H]2C1=O`, the composite z-score was -0.808.

The next assay deals with Inhibin beta A chain (activin A). In words: INHBA (activin A) binders on microarrays, primary screen, biochemical, small-molecule microarray, 635 nm fluorescence scan (AID 1107).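 Also: mouse activin A protein probed at 4.33 µg/mL on printed slides; score merges bound-protein fluorescence near 667 nm with spot signal-to-noise.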 Particulars: small-molecule microarray binding, higher = more signal.
Compound `O=C1CCCC(C2=CCCCC2=O)C1` (stereo not given) registered a composite z-score of 1.5.

Regarding `Cn1c(=O)n2n(c1=O)[C@H]1[C@H](O)[C@@H]3O[C@@H]3C(=NOCc3ccccc3)[C@H]1CC2`, the composite z-score was -0.241.

As for `CO[C@H](C1CCCCC1)[C@H](C)C=CCC(=O)OCCCc1ccccc1`, the composite z-score was found to be 0.332.

In turn, `COC(=O)[C@H](C)NC(=O)CCC1CC(OC(=O)NCc2ccc3c(c2)OCO3)CC2(CCCC(COC(=O)NCC(c3ccccc3)c3ccccc3)O2)O1` (stereo not given in full) registered a composite z-score of -0.473.

The compound `O=c1n(-c2ccccc2)c(=O)n2n1CC[C@@H]1C(=NOCc3ccccc3)[C@H]3O[C@H]3[C@@H](O)[C@@H]12` registered a composite z-score of 0.168.

For the compound `COC(=O)[C@H]1[C@@H](O)[C@@]2(O)c3ccccc3O[C@@]2(c2ccccc2)[C@@H]1c1ccccc1`, the composite z-score was -0.011.

The compound `COC(=O)CC=C[C@@H](C)[C@@H](C=NOC(C)CN1CCCc2nc(C)c(C)cc21)OC` (stereo not given in full) came in with a composite z-score of -0.0511.

Compound `COC(=O)[C@H](C)NC(=O)CCC1CC(OC(=O)NCCc2ccc(F)cc2)CC2(CCCC(COC(=O)NCc3cccc(C(F)(F)F)c3)O2)O1` (stereo not given in full) came in with a composite z-score of 0.0622.

As for `Cc1ccc(S(=O)(=O)N[C@H]2COC(=O)CC=C[C@H](C)[C@@H](NS(=O)(=O)c3ccc(C)cc3)COC(=O)CC=C[C@@H]2C)cc1`, the composite z-score is -0.136.

Regarding `CON=C1[C@H]2CCn3c(=O)n(-c4ccccc4)c(=O)n3[C@H]2[C@H](O)[C@@H]2O[C@H]12`, the composite z-score was 0.141.

`C#CCCCON=C1C[C@@H](O)[C@@H](O)[C@@H]2[C@@H]3C(=O)N(C(C)(C)C)C(=O)[C@@H]3CC[C@@H]12`: the composite z-score came out at 0.477.

The compound `CO[C@H]1COC(=O)CC=C[C@@H](C)[C@H](NS(=O)(=O)c2ccc(C)cc2)COC(=O)CCC[C@@H]1C` yielded a composite z-score of 0.9.

On to `COc1ccc(COC(=O)NN=C2C[C@@H](O)[C@@H](O)[C@@H]3[C@@H]4C(=O)N(c5ccc(F)cc5F)C(=O)[C@@H]4CC[C@H]23)cc1`, for which the composite z-score was -0.009.

Consider `COc1ccc(O[C@H]2C=C[C@@H](c3ccccc3)O[C@@H]2COC(=O)CCC(C)=NOC[C@@H](O)[C@H]2O[C@@H]3OC(C)(C)O[C@@H]3[C@H]2O)cc1`, for which the composite z-score was 0.437.

`CO[C@H]1COC(=O)CC=C[C@H](C)[C@@H](OC)COC(=O)[C@H](C)COC(=O)CC=C[C@@H]1C` came in with a composite z-score of 1.52.

`CCOC(=O)C1=NO[C@]2(C=C(Br)C3(OCCCO3)[C@H]3O[C@H]32)C1` came in with a composite z-score of 0.549.

Take `Cc1cc2c(nc1C)CCCCN2CC(C)ON=C1[C@H]2CCn3c(=O)n(-c4ccccc4)c(=O)n3[C@H]2[C@H](O)[C@@H]2O[C@H]12` (stereo not given in full): the composite z-score is 1.3.

`COc1ccc(O[C@H]2C=C[C@@H](c3ccccc3)O[C@@H]2COC(=O)CCC(C)=NO[C@@H]2O[C@H](COC(C)=O)[C@@H](OC(C)=O)[C@H](OC(C)=O)[C@H]2OC(C)=O)cc1` registered a composite z-score of -0.116.

Take `Cc1cc2c(c(=O)o1)[C@@H](O)[C@H]1O[C@H]1C2=O`: the composite z-score was found to be 0.0545.

With `CCOC(=O)CCN1C(=O)[C@H]2[C@H]3[C@H](O)[C@H](O)CC(=NNC(=O)OCc4ccccc4)[C@@H]3CC[C@H]2C1=O`, the composite z-score was -0.196.

In the case of `O=C1[C@H]2[C@H]3[C@H](O)[C@H](O)CC(=NOC[C@@H](O)COCc4ccco4)[C@@H]3CC[C@H]2C(=O)N1C[C@@H]1CCCO1`, the composite z-score was 1.22.

The compound `CC(C)CON=C1C[C@@H](O)[C@@H](O)[C@@H]2[C@@H]3C(=O)N(C[C@@H]4CCCO4)C(=O)[C@@H]3CC[C@@H]12` gave a composite z-score of -0.148.

In turn, `CON=Cc1ccc(C(=O)N2[C@H](c3ccc(C)cc3)[C@@H](C)CC[C@H]2C(=O)OC)cc1` registered a composite z-score of 0.339.

On to `C[C@@H](c1ccccc1)N1C(=O)[C@H]2[C@H]3[C@H](O)[C@H](O)CC(=O)[C@H]3CC[C@H]2C1=O`, for which the composite z-score is -0.0854.

With `CC(C)CON=C1C[C@@H](O)[C@@H](O)[C@@H]2[C@@H]3C(=O)N(Cc4ccc5c(c4)OCO5)C(=O)[C@@H]3CC[C@H]12`, the composite z-score is -0.374.

As to `CCN1C(=O)[C@H]2[C@H]3[C@H](O)[C@H](O)CC(=NOCC(C)C)[C@@H]3CC[C@H]2C1=O`, the composite z-score was -0.599.

The compound `CC(C)=NO[C@H](C)c1cn([C@H](CO)Cc2ccccc2)nn1` gave a composite z-score of 0.576.

As to `CCCNC(=O)OC[C@H]1O[C@H](c2ccccc2)C=C[C@@H]1Oc1ccc(OC)cc1`, the composite z-score was -0.339.

With `C[C@@H]1CC[C@H]2C(=O)O[C@@H](Cc3ccccc3)CN2[C@H]1c1ccc(Br)cc1`, the composite z-score amounted to 0.619.

`COc1ccc(O[C@H]2C=C[C@@H](c3ccccc3)O[C@@H]2CON=C(C)CCC(=O)OC[C@H]2O[C@H](c3ccccc3)C=C[C@@H]2Oc2ccc(OC)cc2)cc1` came in with a composite z-score of 0.95.

The compound `O=C1[C@H]2[C@H]3[C@H](O)[C@H](O)CC(=NOCc4ccccc4)[C@@H]3CC[C@H]2C(=O)N1Cc1ccc2c(c1)OCO2` gave a composite z-score of 0.45.

On to `COC(=O)CC=C[C@@H](C)[C@@H](C=NO[C@@H]1O[C@H](COC(C)=O)[C@@H](OC(C)=O)[C@H](OC(C)=O)[C@H]1OC(C)=O)OC`, for which the composite z-score was -2.01.

The compound `COc1cccc([C@H]2Oc3ccc(OC)cc3C(=NOC[C@@H](O)[C@H]3O[C@@H]4OC(C)(C)O[C@@H]4[C@H]3O)[C@@H]2O)c1` registered a composite z-score of -0.326.

With `O=C1C[C@@H](O)[C@@H](O)[C@@H]2[C@@H]3C(=O)N(Cc4ccccc4)C(=O)[C@@H]3CC[C@@H]12`, the composite z-score amounted to 0.11.

On to `CO[C@H]1COC(=O)CC=C[C@@H](C)[C@H](OC)COC(=O)CCC[C@@H]1C`, for which the composite z-score was determined as 1.25.

`CCN1C(=O)[C@H]2[C@H]3[C@H](O)[C@H](O)CC(=NNC(=O)OCc4ccc(OC)cc4)[C@@H]3CC[C@H]2C1=O` returned a composite z-score of 0.242.
